According to PubChem BioAssay (NCI):
This is part of a sample that, as a whole, favours compounds with a hit. Of some 79,000 tested, about 15% had one in any assay. Values without a mark were called inactive. Rule as the data show it: active = growth inhibition above about 70%; inactive = the rest.

Experiment: NCI Yeast Anticancer Drug Screen. Data for the bub3 strain (AID 167)
Details: S. cerevisiae bub3 mutant strain, at 50.0 µM, hits give high values
Summary of the method: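 Yeast carrying a defined mutation is treated with each compound, and growth is compared with that of vehicle-exposed cells to give inhibition.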

| Compound | growth inhibition [%] |
| --- | --- |
| CC(=O)N/N=C/c1ccc([N+](=O)[O-])s1 | 3.55 |
| O=C(O)C(=O)Cc1ccc(Br)cc1[N+](=O)[O-] | 1.45 |
| CC(C)C(=O)Nc1nc2c(ncn2C2OC(CO)C(O)C2O)c(=O)[nH]1 (configuration not stated) | -5.75 |
| CC(SC(=S)N1CCOCC1)C(=O)O (configuration not stated) | -6.05 |
| O=C(Nc1ccc([N+](=O)[O-])cc1)c1cc(N2CCOCC2)ccn1 | 2.15 |
| N#C/C(=C\c1ccccc1)c1cccc(Cl)c1 | 13.8 |
| Cc1ccc(S(=O)(=O)OC2CCCCCCCCCCC2=O)cc1 (configuration not stated) | -0.2 |
| CCOC(=O)CN=NNc1ccccc1C(C)=O | 3.05 |
| COc1ccc(NC(=S)NN=C(C)c2cccc(C(C)=NNC(=S)Nc3ccc(OC)cc3)n2)cc1 | -14.3 |
| O=P(c1ccccc1)(c1ccccc1)C(O)c1cccs1 (configuration not stated) | 24.9 |
| CCOc1ncc(C(O)c2ccco2)c(OCC)n1 (configuration not stated) | 3.15 |
| N#C/C(=N/Nc1nc[nH]c1C(N)=O)C(=O)Nc1ccccc1 | -0.6 |
| CSC(SC)=C(C(=O)c1ccc(Cl)cc1)n1c(=O)sc2cc(Br)ccc21 | 12.8 |
| O=C(Nc1nc2ncn(CCI)c2c(=O)[nH]1)c1ccccc1 | 6.7 |
| O=C(C[n+]1cccc(Cl)c1)c1cccc([N+](=O)[O-])c1 | 4.55 |
| NC(=O)COc1c(Br)cc(Br)cc1Br | -21.4 |
| Cc1cc(C)cc(C(=O)OC2CCCC2)c1 | -5.2 |
